# Assay results from PubChem BioAssay (NCI).
# The panel holds about 83,000 compounds, 20% with a hit somewhere; the sample as a whole holds those more often.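 Single-concentration screen, 48 h exposure, 96-well plates. Endpoint: percent growth. Below 10 = active.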 Unmarked numbers belong to inactive results. Activity calls are given as the source filed them.
# Tested on: HS 578T breast
# Assay: NCI-60 one-dose screen, 48 h (100 = growth as untreated, 0 = no growth, -100 = all killed)
# Conditions: 10 µM unless noted
row,Compound,growth
1,CC1(C)[C@@H](O[C@@H]2OC[C@@H](O[C@@H]3O[C@H](CO)[C@@H](O)[C@H](O)[C@H]3O[C@@H]3OC[C@@H](O)[C@H](O)[C@H]3O)[C@H](O)[C@H]2O[C@@H]2O[C@H](CO)[C@@H](O)[C@H](O)[C@H]2O)CC[C@]2(C)[C@H]3CC[C@]45OC[C@@]6(CC[C@](C)(C=O)C[C@H]64)[C@H](O)C[C@@]5(C)[C@]3(C)CC[C@@H]12,-31.2% (active)
2,O=C(CCl)NNc1nccc(Nc2ccc(S(=O)(=O)Nc3ccncc3)cc2)n1,49.2%
3,CS(=O)(=O)Nc1cc(-c2ccc3ncc(C#N)c(Nc4ccc(F)c(Cl)c4)c3c2)cnc1Cl,-17.7% (active)
4,Cc1[nH]c(C2CC(c3ccc(C(F)(F)F)c(F)c3)=NN2c2ccccc2)c(C)c1C(=O)NCC(F)(F)F (centres undefined),87%
5,C=CN(C(=O)N1CCN(c2cc3c(cc2F)c(=O)c(C(=O)O)cn3C2CC2)CC1)c1nc(-c2ccc(OC)cc2)cs1,20.3%
6,CC(=O)Oc1ccc(OC(C)=O)c2ccccc12,109%
7,O=C1c2ccccc2C(=O)c2c1cc1c(c2[N+](=O)[O-])OCO1,6.81% (active)
8,Cc1cccc2c1C[C@@]1(C2=O)C(c2ccc(C(C)(C)C)cc2)=NOS1=O (some centres undefined),87.2%
9,COc1cccc(Nc2ncnc3cc(NC(=O)CCl)ccc23)c1,-15.4% (active)
10,NC(N)=NS(=O)(=O)c1ccc(NC2=C(I)C(=O)c3ncccc3C2=O)cc1,103%
11,Cc1c(CN)cc(-c2ccc(Cl)cc2)n1-c1ccccc1,87.9%
12,O=C1Nc2ccccc2C1(c1c[nH]c2ccccc12)c1c[nH]c2ccccc12,-17.9% (active)
13,CCN(CC)c1ccc(/C=N/NC(=O)Cc2ccc(Nc3ccnc(C(F)(F)F)c3)cc2)c(O)c1,37.7%
14,COc1ccc2c(c1)c(-c1nc(-c3c[nH]c4ncccc34)cs1)cn2CCCN1CCOCC1,2.12% (active)
15,CNC(C)[C@H]1CCC2C3CC=C4C(=O)[C@@H](NC(=O)C=C(C)C)CC[C@]4(C)C3CC[C@@]21C (some centres undefined),10.2%
16,CN(Cc1ccccc1)c1nc(Cl)c(C2CC(c3ccccc3)=NN2c2ccccc2)s1 (centres undefined),103%
17,N#CC1=C(N)Oc2ccc3ccccc3c2C1c1ccc([N+](=O)[O-])cc1 (centres undefined),90.2%

row,Compound,growth
1,COc1ccc(C(=O)Cn2c(C(=O)c3ccc(OC)cc3)nc3ccccc32)cc1,-12% (active)
2,CC1C(/C=N/NC(N)=S)C(C#N)(C#N)C1(C#N)C#N (centres undefined),91.7%
3,O=C(Cc1ccc(/C=C/C(=O)c2ncc[nH]2)cc1)Nc1cc(C(F)(F)F)cc(C(F)(F)F)c1,87.6%
4,CCOC(=O)c1ccccc1-c1c2ccc(=[N+](C)C)cc-2oc2cc(N(C)C)ccc12,26.1%
5,CCN1C(=O)N(CC)C2C1NN=c1s/c(=C\c3ccc(C(F)(F)F)cc3)c(=O)n12 (centres undefined),18.4%
6,Cc1nn(-c2ccccc2)c(N)c1N=C1NC(=O)/C(=C/c2ccc(Br)cc2)S1,93.6%
7,Cc1ccc(/C=C/C(=O)Nc2ncc(Cc3ccc(F)cc3)s2)o1,49.2%
8,O=C1/C(=C\c2cccc3nccnc23)SC(=S)N1CCc1ccc(O)cc1,95.4%
9,COc1cccc(/C=C/C(=O)c2cccc(Nc3nc(Nc4ccccc4)nc(Nc4ccccc4)n3)c2)c1,81.5%
10,C=C1C(=O)O[C@H]2[C@H]1CC/C(COC(=O)c1cc3cc(Cl)ccc3[nH]1)=C\CC[C@@]1(C)O[C@@H]21,-22% (active)
11,COc1ccc(Cn2cc(C(=O)N=Nc3c(O)[nH]c4c(C)cccc34)nn2)cc1,84.1%
12,NC(=O)c1cnc(Nc2cccc(N)c2)nc1NCCCNC(=O)C1CCC1,72.8%
13,CC1=C2[C@@H](CC1)[C@]1(C)O[C@@](C3CCCCC3)(C[C@H]1OC(=O)CO)[C@H]2OC(=O)/C=C/c1ccccc1,-15.2% (active)
14,O=C(Nc1cnc(Nc2ccc(N3CCOCC3)nc2)nc1Oc1ccc(C(F)(F)F)cc1)c1ccncc1,81.6%
15,Cc1c2cccnc2c(C)c2c1c1cc(CO)ccc1n2C,47.6%
16,COc1cc(OC)c2sc(-c3ccc(-n4cncc4-c4cc(OC)c(OC)c(OC)c4)cc3)nc2c1,62.2%
17,Ic1ccccc1I,97.1%
